In PubChem BioAssay AID1159580 (chemical genetic matrix, 2015):
Out of some 5,500 compounds screened, about 2,000 (36%) were called active. Another 18% or so got no clear call; they are omitted. No stated cut-off is given here; in the data, active means normalized growth mostly below about 0.91 (no sharp cut-off); inconclusive means no clear call, values can overlap the other calls; inactive means mostly above about 0.92. The list shows a part of the results.

Experiment: chemical genetic growth profiling, strain panel (AID 1159580);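 further: tested at 20 µM; growth read once vehicle control cultures reached saturation at 30 °C; 1 = growth at the plate median or of vehicle wells; lower values mean less growth of the strain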
Details: S. cerevisiae deletion strains, growth OD

Measured: normalized growth

CNS(=O)(=O)c1ccc(NC(=O)c2ccccc2C(=O)O)cc1
inactive: locus YAL021C, strain ccr4, hits give low values 1 | locus YAL026C, strain drs2, hits give low values 1 | locus YAL030W, strain snc1, hits give low values 1 | locus YBL061C, strain skt5, hits give low values 0.993 | locus YBR009C, strain hhf1, hits give low values 0.998 | locus YBR023C, strain chs3, hits give low values 1 | locus YBR171W, strain sec66, hits give low values 0.996 | locus YBR231C, strain swc5, hits give low values 0.991 | locus YBR279W, strain paf1, hits give low values 1 | locus YCL011C, strain gbp2, hits give low values 0.993 | locus YCL016C, strain dcc1, hits give low values 1 | locus YCL061C, strain MRC1, hits give low values 1 | locus YCL069W, strain vba3, hits give low values 1 | locus YCR088W, strain abp1, hits give low values 0.999 | locus YDL005C, strain med2, hits give low values 1 | locus YDL040C, strain nat1, hits give low values 1 | locus YDR001C, strain nth1, hits give low values 0.996 | locus YDR069C, strain doa4, hits give low values 0.995 | locus YDR137W, strain rgp1, hits give low values 1.01 | locus YDR159W, strain sac3, hits give low values 0.982 | locus YDR195W, strain ref2 0.977 | locus YDR297W, strain sur2, hits give low values 0.995 | locus YDR334W, strain swr1, hits give low values 1 | locus YDR335W, strain msn5, hits give low values 1 | locus YDR392W, strain spt3, hits give low values 0.968 | locus YEL003W, strain gim4, hits give low values 0.994 | locus YEL037C, strain rad23, hits give low values 1.01 | locus YEL061C, strain CIN8 (second series), hits give low values 0.999 | locus YER015W, strain faa2, hits give low values 0.989 | locus YER016W, strain bim1, hits give low values 1.01 | locus YER111C, strain swi4, hits give low values 1 | locus YER155C, strain BEM2 (second series), hits give low values 1 | locus YFR010W, strain ubp6, hits give low values 1.01 | locus YGL167C, strain pmr1, hits give low values 0.993 | locus YGL173C, strain kem1, hits give low values 0.997 | locus YGL227W, strain vid30, hits give low values 0.998 | locus YGL240W, strain doc1, hits give low values 0.988 | locus YGL253W, strain hxk2, hits give low values 0.998 | locus YHR013C, strain ard1, hits give low values 0.997 | locus YHR027C, strain rpn1, hits give low values 0.992 | locus YHR030C, strain SLT2, hits give low values 0.995 | locus YHR079C, strain IRE1, hits give low values 0.992 | locus YHR142W, strain chs7, hits give low values 1.02 | locus YJL092W, strain hpr5, hits give low values 0.995 | locus YJL095W, strain BCK1 (second series), hits give low values 0.99 | locus YJL095W, strain BCK1, hits give low values 0.981 | locus YJL115W, strain asf1, hits give low values 0.995 | locus YJL129C, strain trk1, hits give low values 1.02 | locus YJL154C, strain vps35, hits give low values 0.997 | locus YJL164C, strain tpk1, hits give low values 1.01 | locus YJL166W, strain qcr8, hits give low values 0.998 | locus YJL187C, strain SWE1, hits give low values 0.99 | locus YJR066W, strain TOR1, hits give low values 0.931 | locus YKL160W, strain elf1, hits give low values 1.01 | locus YKR026C, strain gcn3, hits give low values 0.979 | locus YKR091W, strain srl3, hits give low values 0.994 | locus YLL001W, strain dnm1, hits give low values 1.01 | locus YLL026W, hits give low values 0.995 | locus YLL041C, strain sdh2, hits give low values 1 | locus YLR027C, strain aat2, hits give low values 1 | locus YLR113W, strain HOG1, hits give low values 0.969 | locus YLR221C, strain rsa3, hits give low values 1 | locus YLR258W, strain gsy2, hits give low values 0.998 | locus YLR262C, strain YPT6 (second series), hits give low values 0.992 | locus YLR320W, strain mms22, hits give low values 1 | locus YLR342W, strain FKS1, hits give low values 0.994 | locus YLR357W, strain rsc2, hits give low values 0.994 | locus YLR370C, strain arc18, hits give low values 0.995 | locus YLR384C, strain iki3, hits give low values 0.992 | locus YML120C, strain ndi1, hits give low values 0.992 | locus YMR058W, strain fet3, hits give low values 0.998 | locus YMR125W, strain sto1, hits give low values 0.994 | locus YMR129W, hits give low values 1.01 | locus YMR205C, strain PFK2, hits give low values 0.967 | locus YMR231W, strain pep5, hits give low values 0.998 | locus YNL071W, strain lat1, hits give low values 1.01 | locus YNL183C, strain NPR1, hits give low values 0.933 | locus YNL209W, strain ssb2, hits give low values 0.997 | locus YNL248C, strain rpa49, hits give low values 0.998 | locus YNL322C, strain KRE1 (second series), hits give low values 0.998 | locus YNR049C, strain mso1, hits give low values 1 | locus YOR001W, strain rrp6, hits give low values 1 | locus YOR070C, strain gyp1, hits give low values 0.999 | locus YOR080W, strain dia2, hits give low values 0.994 | locus YOR083W, strain WHI5, hits give low values 0.997 | locus YOR106W, strain vam3, hits give low values 1.01 | locus YOR231W, strain MKK1, hits give low values 0.991 | locus YOR265W, strain rbl2, hits give low values 1.01 | locus YOR270C, strain vph1, hits give low values 1.03 | locus YOR290C, strain snf2, hits give low values 0.995 | locus YPL051W, strain arl3, hits give low values 1.02 | locus YPL078C, strain atp4, hits give low values 1.02 | locus YPL106C, strain sse1, hits give low values 0.984 | locus YPL240C, strain hsp82, hits give low values 0.992 | locus YPL256C, strain CLN2, hits give low values 0.987
